# The whole screen tested about 5,500 compounds, of which about 2,000 (36%) were called active. Inconclusive results (about 18%) are left out. Some of the results follow. Values without a mark were called inactive. No stated cut-off is given here; in the data, active means normalized growth mostly below about 0.91 (no sharp cut-off); inconclusive means no clear call, values can overlap the other calls; inactive means mostly above about 0.92.
# Assay: chemical genetic growth profiling, strain panel (AID 1159580);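 further: tested at 20 µM; growth read once vehicle control cultures reached saturation at 30 °C; 1 = growth at the plate median or of vehicle wells; lower values mean less growth of the strain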
# Conditions: growth OD
compound,measurement,setting,value
CCCc1nn(C)c2c(=O)[nH]c(-c3cc(S(=O)(=O)N4CCN(C)CC4)ccc3OCC)nc12,normalized growth,"S. cerevisiae deletion strains, locus YJR075W, strain HOC1, hits give low values",1.02
same,normalized growth,"S. cerevisiae deletion strains, locus YKL009W, strain mrt4, hits give low values",1.01
same,normalized growth,"S. cerevisiae deletion strains, locus YKL068W, hits give low values",0.995
same,normalized growth,"S. cerevisiae deletion strains, locus YKL085W, strain MDH1 (second series), hits give low values",0.996
same,normalized growth,"S. cerevisiae deletion strains, locus YKL085W, strain MDH1, hits give low values",0.996
same,normalized growth,"S. cerevisiae deletion strains, locus YKL160W, strain elf1, hits give low values",0.999
same,normalized growth,"S. cerevisiae deletion strains, locus YKL190W, strain CNB1, hits give low values",1.02
same,normalized growth,"S. cerevisiae deletion strains, locus YKR001C, strain vps1, hits give low values",0.64 (active)
same,normalized growth,"S. cerevisiae deletion strains, locus YKR026C, strain gcn3, hits give low values",1
same,normalized growth,"S. cerevisiae deletion strains, locus YKR091W, strain srl3, hits give low values",0.987
same,normalized growth,"S. cerevisiae deletion strains, locus YLL001W, strain dnm1, hits give low values",0.992
same,normalized growth,"S. cerevisiae deletion strains, locus YLL026W, hits give low values",0.985
same,normalized growth,"S. cerevisiae deletion strains, locus YLL041C, strain sdh2, hits give low values",0.992
same,normalized growth,"S. cerevisiae deletion strains, locus YLR027C, strain aat2, hits give low values",0.992
same,normalized growth,"S. cerevisiae deletion strains, locus YLR039C, strain RIC1, hits give low values",1.02
same,normalized growth,"S. cerevisiae deletion strains, locus YLR058C, strain SHM2, hits give low values",1.02
same,normalized growth,"S. cerevisiae deletion strains, locus YLR102C, strain apc9, hits give low values",0.988
same,normalized growth,"S. cerevisiae deletion strains, locus YLR113W, strain HOG1, hits give low values",1.03
same,normalized growth,"S. cerevisiae deletion strains, locus YLR221C, strain rsa3, hits give low values",0.988
same,normalized growth,"S. cerevisiae deletion strains, locus YLR258W, strain gsy2, hits give low values",0.984
same,normalized growth,"S. cerevisiae deletion strains, locus YLR262C, strain YPT6 (second series), hits give low values",0.986
same,normalized growth,"S. cerevisiae deletion strains, locus YLR262C, strain YPT6, hits give low values",1.05
same,normalized growth,"S. cerevisiae deletion strains, locus YLR268W, strain sec22, hits give low values",0.993
same,normalized growth,"S. cerevisiae deletion strains, locus YLR320W, strain mms22, hits give low values",0.986
same,normalized growth,"S. cerevisiae deletion strains, locus YLR330W, strain CHS5, hits give low values",1.02
same,normalized growth,"S. cerevisiae deletion strains, locus YLR342W, strain FKS1 (second series), hits give low values",1.03
same,normalized growth,"S. cerevisiae deletion strains, locus YLR342W, strain FKS1, hits give low values",0.99
same,normalized growth,"S. cerevisiae deletion strains, locus YLR357W, strain rsc2, hits give low values",0.983
same,normalized growth,"S. cerevisiae deletion strains, locus YLR370C, strain arc18, hits give low values",0.988
same,normalized growth,"S. cerevisiae deletion strains, locus YLR371W, strain rom2, hits give low values",0.978
same,normalized growth,"S. cerevisiae deletion strains, locus YLR384C, strain iki3, hits give low values",0.981
same,normalized growth,"S. cerevisiae deletion strains, locus YLR418C, strain cdc73, hits give low values",0.987
same,normalized growth,"S. cerevisiae deletion strains, locus YML016C, strain PPZ1, hits give low values",1.02
same,normalized growth,"S. cerevisiae deletion strains, locus YML032C, strain rad52, hits give low values",1
same,normalized growth,"S. cerevisiae deletion strains, locus YML120C, strain ndi1, hits give low values",0.995
same,normalized growth,"S. cerevisiae deletion strains, locus YML124C, strain tub3, hits give low values",0.99
same,normalized growth,"S. cerevisiae deletion strains, locus YMR058W, strain fet3, hits give low values",0.999
same,normalized growth,"S. cerevisiae deletion strains, locus YMR078C, strain ctf18, hits give low values",1.01
same,normalized growth,"S. cerevisiae deletion strains, locus YMR125W, strain sto1, hits give low values",0.981
same,normalized growth,"S. cerevisiae deletion strains, locus YMR129W, hits give low values",0.974
same,normalized growth,"S. cerevisiae deletion strains, locus YMR205C, strain PFK2, hits give low values",0.981
same,normalized growth,"S. cerevisiae deletion strains, locus YMR223W, strain ubp8, hits give low values",1
same,normalized growth,"S. cerevisiae deletion strains, locus YMR231W, strain pep5, hits give low values",0.988
same,normalized growth,"S. cerevisiae deletion strains, locus YMR263W, strain SAP30, hits give low values",1.03
same,normalized growth,"S. cerevisiae deletion strains, locus YMR307W, strain GAS1, hits give low values",1.1
same,normalized growth,"S. cerevisiae deletion strains, locus YNL067W, strain RPL9B, hits give low values",1.03
same,normalized growth,"S. cerevisiae deletion strains, locus YNL071W, strain lat1, hits give low values",0.991
same,normalized growth,"S. cerevisiae deletion strains, locus YNL128W, strain TEP1, hits give low values",1.02
same,normalized growth,"S. cerevisiae deletion strains, locus YNL153C, strain GIM3, hits give low values",1.02
same,normalized growth,"S. cerevisiae deletion strains, locus YNL183C, strain NPR1, hits give low values",0.978
same,normalized growth,"S. cerevisiae deletion strains, locus YNL209W, strain ssb2, hits give low values",0.99
same,normalized growth,"S. cerevisiae deletion strains, locus YNL233W, strain BNI4, hits give low values",1.02
same,normalized growth,"S. cerevisiae deletion strains, locus YNL248C, strain rpa49, hits give low values",0.981
same,normalized growth,"S. cerevisiae deletion strains, locus YNL250W, strain rad50, hits give low values",0.995
same,normalized growth,"S. cerevisiae deletion strains, locus YNL271C, strain bni1, hits give low values",0.99
same,normalized growth,"S. cerevisiae deletion strains, locus YNL298W, strain CLA4, hits give low values",0.984
same,normalized growth,"S. cerevisiae deletion strains, locus YNL307C, strain MCK1, hits give low values",0.995
same,normalized growth,"S. cerevisiae deletion strains, locus YNL322C, strain KRE1 (second series), hits give low values",0.982
same,normalized growth,"S. cerevisiae deletion strains, locus YNL322C, strain KRE1, hits give low values",1.01
same,normalized growth,"S. cerevisiae deletion strains, locus YNR049C, strain mso1, hits give low values",0.992
same,normalized growth,"S. cerevisiae deletion strains, locus YNR052C, strain pop2, hits give low values",1
same,normalized growth,"S. cerevisiae deletion strains, locus YOL006C, strain TOP1, hits give low values",1.1
same,normalized growth,"S. cerevisiae deletion strains, locus YOL012C, strain htz1",0.868
same,normalized growth,"S. cerevisiae deletion strains, locus YOL147C, strain pex11, hits give low values",0.985
same,normalized growth,"S. cerevisiae deletion strains, locus YOR001W, strain rrp6, hits give low values",0.999
same,normalized growth,"S. cerevisiae deletion strains, locus YOR061W, strain CKA2, hits give low values",1.02
same,normalized growth,"S. cerevisiae deletion strains, locus YOR069W, strain VPS5, hits give low values",1.02
same,normalized growth,"S. cerevisiae deletion strains, locus YOR070C, strain gyp1, hits give low values",0.984
same,normalized growth,"S. cerevisiae deletion strains, locus YOR080W, strain dia2, hits give low values",0.996
same,normalized growth,"S. cerevisiae deletion strains, locus YOR083W, strain WHI5, hits give low values",0.987
same,normalized growth,"S. cerevisiae deletion strains, locus YOR106W, strain vam3, hits give low values",0.987
same,normalized growth,"S. cerevisiae deletion strains, locus YOR136W, strain idh2, hits give low values",0.991
same,normalized growth,"S. cerevisiae deletion strains, locus YOR144C, strain elg1, hits give low values",0.986
same,normalized growth,"S. cerevisiae deletion strains, locus YOR184W, strain ser1, hits give low values",0.988
same,normalized growth,"S. cerevisiae deletion strains, locus YOR231W, strain MKK1, hits give low values",1.03
same,normalized growth,"S. cerevisiae deletion strains, locus YOR265W, strain rbl2, hits give low values",1
same,normalized growth,"S. cerevisiae deletion strains, locus YOR270C, strain vph1, hits give low values",0.983
same,normalized growth,"S. cerevisiae deletion strains, locus YOR290C, strain snf2, hits give low values",1
same,normalized growth,"S. cerevisiae deletion strains, locus YOR316C, strain cot1, hits give low values",0.991
same,normalized growth,"S. cerevisiae deletion strains, locus YPL051W, strain arl3, hits give low values",0.993
same,normalized growth,"S. cerevisiae deletion strains, locus YPL055C, strain LGE1, hits give low values",1.05
same,normalized growth,"S. cerevisiae deletion strains, locus YPL078C, strain atp4, hits give low values",0.994
same,normalized growth,"S. cerevisiae deletion strains, locus YPL106C, strain sse1, hits give low values",0.977
same,normalized growth,"S. cerevisiae deletion strains, locus YPL240C, strain hsp82, hits give low values",0.997
same,normalized growth,"S. cerevisiae deletion strains, locus YPL241C, strain CIN2, hits give low values",1.02
same,normalized growth,"S. cerevisiae deletion strains, locus YPL256C, strain CLN2, hits give low values",1.05
same,normalized growth,"S. cerevisiae deletion strains, locus YPR119W, strain clb2, hits give low values",0.986
same,normalized growth,"S. cerevisiae deletion strains, locus YPR141C, strain kar3, hits give low values",0.993
same,normalized growth,"S. cerevisiae deletion strains, locus YPR163C, strain tif3, hits give low values",0.982
same,normalized growth,"S. cerevisiae deletion strains, locus YPR167C, strain met16, hits give low values",0.988
same,normalized growth,"S. cerevisiae deletion strains, strain wtn01, hits give low values",0.998
same,normalized growth,"S. cerevisiae strains, strain wild type, hits give low values",1.01

# From PubChem BioAssay AID1159580 (chemical genetic matrix, 2015)
